# Experimental data reported in the supplement of paper PMC8269313.
# System: 4T1
# Assay: % inhibition of 4T1 cell number vs DMSO control; higher = stronger growth inhibition
# Conditions: 1 µM, 3 days
# How it was run: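 In 96-well imaging plates whose edge wells went unused, 3000 4T1-H2B-GFP mouse breast cancer cells per well were seeded in 2% FBS medium onto plastic, denuded lung matrix, mCAF1 fibroblast-derived matrix, Matrigel (15 μg/mL) or 0.2% gelatin. Sixteen hours on, kinase inhibitors went in at 1 μM final for 3 days before formalin fixation, DAPI staining and imaging on an INCell Analyzer 2200. Counting of GFP-positive nuclei gave cell numbers, from which percent inhibition relative to control was derived.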
# [1] = substrate: lung fibroblast-derived matrix
# [2] = substrate: mCAF1 fibroblast-derived matrix
Structure (SMILES),% inhibition of 4T1 cell number (substrate: Matrigel) [%],% inhibition of 4T1 cell number (substrate: gelatin) [%],% inhibition of 4T1 cell number [1] [%],% inhibition of 4T1 cell number [2] [%],% inhibition of 4T1 cell number (substrate: plastic) [%]
CC(C)(C)c1cc(C=C(C#N)C#N)cc(Br)c1O,46.6,-2.78,2.02,0.929,35.7
COc1ccc2c(c[n+](C)c3c4cc5c(cc4ccc23)OCO5)c1OC [Chelerythrine Chloride],20,-43,4.48,8.26,-4.98
O=S(=O)(c1c(O)c(Cl)cc(Cl)c1Cl)c1c(O)c(Cl)cc(Cl)c1Cl [p38 MAP Kinase Inhibitor IV],-24.4,7.41,-2.09,31.2,-30.3
O=C1NC(=O)c2c1c1c3ccccc3n3c1c1c2c2ccccc2n1[C@H]1CC[C@@H]3O1,30,44.2,-1.14,29.4,87.4
O=[N+]([O-])/C=C/c1ccc2c(c1)OCO2 [Syk Inhibitor III],-4.15,-72.6,-12.2,-33.4,-19.4
NC(=NN=Cc1ccc(-c2cccc([N+](=O)[O-])c2)o1)N[N+](=O)[O-] [ERK Inhibitor III],24.7,24.5,-2.29,-12.4,41.4
COc1ccc2c(c1)/C(=C/c1cnc[nH]1)C(=O)N2,24.5,50.7,8.25,17.6,17.3
"COC(=O)[C@]1(O)C[C@@H]2O[C@@]1(C)n1c3ccccc3c3c4c(c5c6ccccc6n2c5c31)C(=O)NC4 [K-252a, Nocardiopsis sp.]",87.4,91.8,2.02,98.1,91.5
